The source made the active and inactive calls.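 How the source made its calls: active means visually confirmed hit in the image check and inhibition above 20%; inconclusive means visually confirmed hit but inhibition not above 20%; inactive means no visual hit in the image check.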
experiment: inhibitors of E-selectin induction by TNFa, primary screen, imaging, HUVEC, immunofluorescence, MLSMR starter and 10KST1 sets (AID 487); settings: HUVEC TNFalpha-induced E-selectin immunofluorescence imaging, at 2 µM; inhibition: stronger effect = higher value; nuclei count: measured here: cell number, toxicity;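 on inhibition: signal is fraction of cell area covered by stained E-selectin grains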;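 on nuclei count: 100% = median nuclei count of all wells on the same plate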

SMILES	inhibition	nuclei count
Cc1nc2c(-c3ccc(F)cc3)c(C)nn2c(C)c1CCC(=O)NC(C)CCc1ccco1 (stereo not drawn)	-23.2% (inactive)	110%
CCOC(=O)N1CCC(NC(=O)CSCc2nc(-c3cccc(OC)c3)oc2C)CC1	-30.2% (inactive)	124%
Cn1c(=O)[nH]c(=O)c2c1nc(NC1CCCCC1)n2CC(=O)NC1CCCCC1	10.2% (inactive)	105%
O=S(=O)(Nc1ccc(Cc2ccncc2)cc1)N1CCCC1	-102% (inactive)	130%
CCOc1ccc2nc(NC(=O)CSc3nnnn3C3CCCCC3)sc2c1	-74.4% (inactive)	92.8%
COc1ccccc1OCCCCNCCO	-80.3% (inactive)	130%
Cc1cccc(-n2ncc3c(NCCCO)ncnc32)c1	-2.8% (inactive)	107%
COc1cc(NC(=O)Nc2cccc(Cl)c2)c(OC)cc1NC(=O)CN1CCCCC1	-45.1% (inactive)	132%
CCOC(=O)N1CCN(C(=O)c2n[nH]c(=O)c3ccccc23)CC1	-37.5% (inactive)	80.9%
C=CCN1C(=O)C2(C(C#N)=C(N)Oc3n[nH]c(CCC)c32)c2ccccc21 (stereo not drawn)	-37.6% (inactive)	114%
CCOc1ccc2[nH]c(=O)c(C(c3nnnn3CC3CCCO3)N3CCc4ccccc4C3)cc2c1 (stereo not drawn)	-1.8% (inactive)	119%
Cn1c(Cc2ccccc2)nnc1SCC(=O)N1CCOCC1	-74.1% (inactive)	123%
CC1=C(C(=O)OC2CCCCC2)C(c2ccc(C)o2)C2=C(CC(C)(C)CC2=O)N1 (stereo not drawn)	-13.3% (inactive)	112%
O=S(=O)(NC1CCCCC1NS(=O)(=O)c1ccc(F)cc1)c1ccc(F)cc1 (stereo not drawn)	5.1% (inactive)	112%
CCOC(=O)c1ccc(NC(=O)Cn2cc3c(n2)CCC(C)C3)cc1 (stereo not drawn)	-6% (inactive)	101%
O=C(O)C1CC(=O)N(CCOc2ccccc2)C1 (stereo not drawn)	-59.8% (inactive)	101%
COC(=O)c1ccc(NC(=O)C(C)N2C(=O)c3ccccc3C2=O)cc1 (stereo not drawn)	-39.9% (inactive)	108%
COc1ccc(N2CCN(C(=O)COc3ccc4ccccc4c3)CC2)cc1	-29.6% (inactive)	111%
Cn1cc(CN2CCc3ccccc3C2)c2ccccc21	-62.7% (inactive)	110%
COC(=O)c1cn(NC(=O)c2cccnc2)c(=O)c2ccccc12	29.8% (inactive)	115%

SMILES	inhibition	nuclei count
Cn1c(C(=O)NCCCN2CCCCCC2)cc2c(=O)n(C)c3ccccc3c21	-33.1% (inactive)	101%
O=C(Nc1nccs1)c1ccc(COc2ccccc2Br)o1	-85.8% (inactive)	118%
CC(C)Cn1c(CN(Cc2ccccc2)Cc2ccccc2)nc2c1c(=O)n(C)c(=O)n2C	-12.8% (inactive)	117%
Cc1ccc(CCNC(=O)CC2Oc3ccc(C)cc3NC2=O)cc1 (stereo not drawn)	-33.5% (inactive)	124%
COc1cc2c(=O)n(Cc3ccccc3)c(=O)n(CC(=O)NCc3ccco3)c2cc1OC	-319% (inactive)	109%
O=C(Nc1ccc(Cl)cn1)c1cccnc1	-1.5% (inactive)	102%
CCSc1nc2ccccc2n1CC(N)=O	-62.6% (inactive)	113%
CC1(c2ccc(Cl)cc2)NC(=O)N(CC(=O)NC(=O)NCc2ccco2)C1=O (stereo not drawn)	-48.5% (inactive)	110%
O=C(Nn1cnnc1)C1Cc2ccccc2CN1S(=O)(=O)c1ccc(F)cc1 (stereo not drawn)	0.9% (inactive)	95.6%
Cc1cc(NCCN2CCCCC2)n2c(nc3ccccc32)c1C#N	-2% (inactive)	134%
CCCSc1nnc(-c2ccccc2NC(=O)CC)c(=O)[nH]1	-43.8% (inactive)	96.6%
O=C(NCc1ccco1)c1ccc2c(=O)n(CC3CCCO3)c(=S)[nH]c2c1 (stereo not drawn)	-7.4% (inactive)	101%
C[C@@H]1C[C@H](O)c2cc(Cl)ccc2N1	-39.2% (inactive)	114%
COc1cccc(NC(=O)COC(=O)c2cccnc2)c1	-15.5% (inactive)	108%
NC(=O)CCS(=O)(=O)CCN1CCCCC1	-14.9% (inactive)	116%
Cn1c(=O)n(CCN2CCOCC2)c(=O)c2c1nc1n2CCN1c1ccccc1	-33.7% (inactive)	132%
COC(=O)CSc1nnc(-c2cccs2)n1-c1ccc(Cl)cc1	-50.2% (inactive)	119%
COc1ccc(NC(=O)C(C)Oc2ccc(/C(C)=N\O)cc2)cc1 (stereo not drawn)	24.1% (inactive)	105%
CCOC(=O)c1ccccc1NC(=O)c1cccnc1	-167% (inactive)	135%

From PubChem BioAssay
